Drawing on ChEMBL document CHEMBL3988442, “University of Dundee, Small-Polar-MMV Screening Library” (2021), this text covers Percent Effect for three molecules.

The target of experiment [1] is T1, Aspartate--tRNA(Asp/Asn) ligase (Mycobacterium tuberculosis (strain ATCC 25618 / H37Rv)) (UniProt P9WFW3). Note: in the data most compounds retested in dose-response had high values.
T1 sequence (whole entry): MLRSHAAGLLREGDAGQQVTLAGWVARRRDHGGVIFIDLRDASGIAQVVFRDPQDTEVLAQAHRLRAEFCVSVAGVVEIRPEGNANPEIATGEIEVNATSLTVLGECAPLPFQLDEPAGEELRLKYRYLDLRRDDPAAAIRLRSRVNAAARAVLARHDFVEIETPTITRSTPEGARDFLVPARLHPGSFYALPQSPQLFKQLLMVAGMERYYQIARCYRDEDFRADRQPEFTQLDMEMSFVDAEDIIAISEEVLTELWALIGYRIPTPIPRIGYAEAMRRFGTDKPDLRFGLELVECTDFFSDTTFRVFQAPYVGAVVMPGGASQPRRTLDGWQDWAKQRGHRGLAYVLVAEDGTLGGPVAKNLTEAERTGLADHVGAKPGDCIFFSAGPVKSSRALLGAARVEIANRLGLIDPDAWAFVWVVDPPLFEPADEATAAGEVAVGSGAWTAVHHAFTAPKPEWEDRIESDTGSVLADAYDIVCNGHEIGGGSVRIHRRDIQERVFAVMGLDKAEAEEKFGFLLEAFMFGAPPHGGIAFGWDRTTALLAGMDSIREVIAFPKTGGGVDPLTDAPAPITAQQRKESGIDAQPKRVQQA
The experiment in a line: Assay for Asp RNA synthetase-1 from Mycobacterium tuberculosis. It counts as functional. On the set-up: scale not given: direction of the effect not stated beside the values. The settings on record: 30 µM.

For experiment [2], the target named is Shiga toxin 2 (Escherichia coli O157:H7) (UniProt P09385+P09386). The experiment in a line: E. coli 0.157:H7 Shiga Toxin SOP - stx2 screening assay. On the set-up: scale not given: direction of the effect not stated beside the values. It counts as functional. The conditions noted are these: 30 µM.

For `FC1(F)CCN(Cc2cccnc2)CC12CCN(c1ccccn1)C2` (stereo unspecified), the Percent Effect in experiment [1] came to 1.91%; in experiment [2] it was 4.74%.
For `Cc1nn(C)c(N2CCOCC2)c1CNC1CCN(C(C)(C)C)CC1`, the Percent Effect is -0.171% in experiment [1] and 1.07% in experiment [2].
The like results for `COCC(C)NC(=O)c1cc(Br)c2c(c1)OCCO2` (stereo unspecified) were, in that order, -9.24% and -10.8%.
